Bioassay records: PubChem BioAssay, National Center for Advancing Translational Sciences (NCATS)
D3 ag: qHTS of D3 Dopamine Receptor Agonist: qHTS. D3R DiscoveRx beta-arrestin cells, luminescence, 90 min. 410,000 compounds, 0.58% hits. max activation, %. AID 652048, 2013; in the data active = max activation above about 30%; note: 0% is about no effect
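Cells at 1500/well, incubated overnight, then treated with pinned compounds (dopamine as control) for 90 min at 37 degrees C. DiscoveRx reagent added for 30 - 60 minutes at room temperature; luminescence read.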
D1 agonist: Allosteric Agonists of the Human D1 Dopamine Receptor: qHTS; D(1A) dopamine receptor (Homo sapiens), P21728; HEK293 T-REx D1 cells, calcium flux, agonist mode; activation, % at 2 µM; 360,000 compounds, 1% hits; AID 504660, 2011; in the data active = activation above about 30%; note: 0% is about no effect
Target sequence (P21728 whole entry, looked up): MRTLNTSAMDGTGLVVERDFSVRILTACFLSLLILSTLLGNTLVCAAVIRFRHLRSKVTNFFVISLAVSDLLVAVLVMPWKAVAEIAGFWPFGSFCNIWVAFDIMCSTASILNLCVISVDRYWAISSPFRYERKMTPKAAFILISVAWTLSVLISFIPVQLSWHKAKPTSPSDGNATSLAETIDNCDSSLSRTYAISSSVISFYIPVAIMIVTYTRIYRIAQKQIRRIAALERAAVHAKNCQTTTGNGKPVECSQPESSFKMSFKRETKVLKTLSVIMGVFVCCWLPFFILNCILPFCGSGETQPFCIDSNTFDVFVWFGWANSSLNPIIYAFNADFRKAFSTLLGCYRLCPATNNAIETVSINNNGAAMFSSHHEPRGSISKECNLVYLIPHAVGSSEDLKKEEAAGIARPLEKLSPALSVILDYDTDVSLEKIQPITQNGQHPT
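Agonism was scored from calcium flux recorded over 180 s (1 read/s) after pintool compound addition, following a 10-cycle baseline. Cells were inducible force-coupled HEK293 TREx D1, plated overnight at 30 C and loaded with no-wash calcium dye.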
D1 potentiator: Potentiators of Human D1 Dopamine Receptor: qHTS; D(1A) dopamine receptor (Homo sapiens), P21728; HEK293 TREx D1 cells, calcium flux, dopamine EC20 potentiation; potentiation, % at 10 µM; 360,000 compounds, 0.036% hits; AID 504651, 2011; in the data active = potentiation above about 30%; note: 0% is about no effect
D1 antagonist: Antagonist of Human D 1 Dopamine Receptor: qHTS; D(1A) dopamine receptor (Homo sapiens), P21728; HEK293 TREx D1 cells, calcium flux, dopamine EC80; hits give low values; activity change, negative = inhibition, % at 10 µM; 360,000 compounds, 3.2% hits; AID 504652, 2011; in the data active = activity change below about -30%; note: % is set by controls: 0 for no effect and ±100 for the full control effect
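Kinetic fluorescence of a calcium dye serves as the read-out. D1-expressing Hek293 Trex cells, induced overnight at 30 C, are exposed to compound for 180 s before an EC80 dopamine addition, then read 180 s further.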
DRD3 antagonist: qHTS of D3 Dopamine Receptor Antagonist: qHTS. D(3) dopamine receptor (Homo sapiens), P35462. 360,000 compounds, 2.5% hits. D3R cells, DiscoveRx beta-arrestin luminescence, antagonist mode; hits give low values. max response, negative = inhibition, %. AID 652054, 2013; in the data active = max response below about -50%; inconclusive = no clear call, values can overlap the other calls; note: % is set by controls: 0 for no effect and ±100 for the full control effect
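Cells plated overnight at 1500 cells/well, then exposed to library compounds with dopamine controls for 90 minutes at 37 degrees C. DiscoveRx reagent added for 30–60 minutes at room temperature; luminescence read, quantitative HTS format.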
Starred values were filed as active, the others as inactive; u = inconclusive; x = no result given; ! = not active in a repeat. Sampled rows, rich in hits. Any-hit rate of the full collection: about 6%.

SMILES	D3 ag	D1 agonist	D1 potentiator	D1 antagonist	DRD3 antagonist
Cc1ccc2oc(-c3cccc(NC(=O)c4ccc(N5CCC(C)CC5)c([N+](=O)[O-])c4)c3)nc2c1	-13.9	-0.2	-1.9	-2.5	x
CCCCOc1ccc(Br)cc1CSC(=N)N	-16.4	61.8*	-5.3	-3.7	-19.9
O=C(NCCc1ccccc1)c1cc(S(=O)(=O)N2CCOCC2)ccc1F	2.3	-1.7	-0.7	x	23.1
COC(=O)Cc1cc(=O)n2[nH]c(C)cc2n1	0.9	-1.7	-1.7	x	-51.9*
CCOC(=O)Cn1nc(C)n(-c2ccc(Cl)cc2)c1=O	-8.6	0.6	0.6	x	-15.9
CCc1ccc(C(=O)NC2=NC(c3cc(OC)ccc3OC)CC(=O)N2)cc1 (configuration not stated)	5.9	2.2	0.8	-5.7	x
Cc1ccc(C(=O)C2=C(O)C(=O)N(Cc3cccnc3)C2c2cccc(Oc3ccccc3)c2)o1 (configuration not stated)	1.8	x	x	x	-69.3*
N[C@H](C(=O)O)c1ccc(O)cc1	-6.9	x	x	x	x
COc1ccc(OC)c(NC(=O)CSC2=Nc3ccccc3C3=NC(CC(=O)NCc4ccc5c(c4)OCO5)C(=O)N23)c1 (configuration not stated)	-1.6	1.0	-3.8	-16.6	x
COc1ccc(CCC(C)NCc2ccc(Cl)c(Cl)c2)cc1 (configuration not stated)	-17.4	31.7*	-1.6	4.2	-55.2*
O=C(Nc1ccccn1)[C@@H]1CCC(=O)N1C(=O)OCc1ccccc1	2.6	2.5	-0.6	-31.3*	-7.9
CCOC(=O)c1cc2n(c1/N=C/N(C)C)-c1ccccc1C2=O	2.6	90.2*	-4.6	-9.7	47.6
Cc1ccc(S(=O)(=O)N/N=C\c2cc([N+](=O)[O-])ccc2Cl)cc1	-13.0	3.5	-2.6	-4.5	-63.4*
c1ccc(CN2CCN(Cc3cn4cccnc4n3)CC2)cc1	-10.4	0.8	-6.0	-8.7	-13.8
CCc1ccc(-n2nc(C)c3c(C(=O)N4CCN(c5cccc(Cl)c5)CC4)cc(C)nc32)cc1	14.4	4.6	2.7	11.4	x
COc1cc(CNC2CCCC2)cc(Cl)c1OCc1ccccc1F	-4.8	156.8*	13.3	-57.6*	-6.7
CN(c1ccccc1)S(=O)(=O)c1ccc2[nH]c(=O)oc2c1	-7.7	1.9	-9.2	-9.9	6.4
COc1ccc2c(c1)c1c(c(=O)n(-c3cccc(C)c3)c(=O)n1Cc1cccc(Cl)c1)n2C	-2.2	-0.2	-1.6	-3.6	x
O=c1c2cc(Cl)ccc2nc(-c2ccc(Cl)c(Cl)c2)n1O	6.8	87.7*	-10.4	-44.5*	-6.3
Cc1ccc(NC(=O)N2CCCCCC2)cc1	2.4	2.1	-5.1	17.7	-15.4
COc1ccc(C)cc1NC(=O)c1cnc2ccc(C)cn2c1=O	-8.4	-0.8	-0.7	10.9	x
O=C(CCn1ccc2cc(S(=O)(=O)N3CCCC3)ccc21)NCc1ccccc1F	2.2	4.6	-2.0	-31.3*!	-13.7
COc1ccc(NC(=O)Cn2c(=O)n(-c3ccc(C)cc3)c(=O)c3c2c2cc(C)ccc2n3C)cc1	-7.4	2.9	-2.0	7.7	x
Cc1ccc(CNC(=O)c2c(C)oc3nc(C)nc(N4CCOCC4)c23)cc1	-5.1	0.3	3.8	0.9	x
COc1ccc(-c2nc3cc(NC(=O)COc4ccccc4C)ccc3o2)cc1	10.8	9.5	3.8	-54.1*	x
SMILES	D3 ag	D1 agonist	D1 potentiator	D1 antagonist	DRD3 antagonist
CCOc1ccc(NC(=O)c2nc(S(=O)(=O)Cc3ccccc3F)ncc2Cl)cc1	-26.3	1.0	-3.5	-29.3	x
Cc1cccc(OCCn2cc(/C=N/NC(=O)c3ccncc3)c3ccccc32)c1	11.1	-0.9	0.3	-14.7	23.7
Nn1cnnc1N/N=C/c1cc(Br)cc(Br)c1O	-9.2	3.4	-2.7	-1.6	-90.0*
CCC1CCCCN1S(=O)(=O)c1ccc(NC(=O)c2ccncc2)cc1 (configuration not stated)	26.1	18.4	-4.8	-33.9*	4.9
O=C(C1CCCCC1)N(Cc1cccnc1)c1nc2c(F)cc(F)cc2s1	2.3	6.2	-3.9	x	x
O=[N+]([O-])c1cc(S(=O)(=O)N2CCCC2)ccc1OCCOc1ccccc1	-8.5	34.5*	x	-10.8	-16.2
COc1c(C(=O)Nc2ccc(CN3CCOCC3)cc2)cc2ccccc2c1Br	0.0	13.0	-2.4	-30.7*	-15.9
COc1ccc([C@H]2CC(=O)C=C(c3ccccc3)C2)cc1OC	14.4	-0.6	-3.5	-25.5	13.0
O=C(CCCOc1ccccc1)Nc1nccs1	-4.1	4.7	-0.7	-8.9	-57.3*
CN1CCN(C(=O)CC23CC4CC(CC(C4)C2)C3)CC1	-3.8	2.3	4.0	-3.0	-78.0*
Cc1ccc2c(c1)-c1c(cnc3cc(-c4ccc(Cl)cc4)nn13)CO2	-3.8	-1.2	-3.6	5.6	x
C(=N\NC1=Nc2cccc3cccc1c23)/c1ccccc1	-14.8	14.9	1.8	20.7	1.5
CC(=O)Nc1ccc(NC(=O)c2nc(S(=O)(=O)Cc3ccccc3)ncc2Cl)cc1	-1.4	5.2	-3.6	12.9	-29.4
O=C(Nc1nc2c(s1)CCCC2)c1cc(-c2ccncc2)nc2ccccc12	-28.5	1.0	-3.5	0.3	u
Cc1cc(C)cc(NC(=O)OCCN2CCN(Cc3ccccc3)CCC2=O)c1	-3.4	-3.7	-6.5	-32.3*	10.4
Clc1ccc(CSc2nnc(CNc3cccc(Cl)c3)o2)cc1	-21.2	3.3	1.3	1.6	-56.9*
COc1ccccc1CCN1CCCC(CN(C)C(=O)c2ccco2)C1 (configuration not stated)	-14.5	2.4	-21.6	-49.7*	u
COc1cccc(C2CC(=O)N(c3ccc(F)cc3)C3=C2C(=O)OC3)c1OC (configuration not stated)	-7.7	-0.1	0.1	-2.7	x
